Laboratory results: PubChem BioAssay (NCI)
Where “and” joins values, the source holds several entries; their conditions need not be identical. Equal entries are not always repeated. The panel holds about 83,000 compounds, 20% with a hit somewhere; the sample as a whole holds those more often.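 Compound tested at a single concentration for 48 hours in 96-well plates; a percent growth value below 10 was scored as active.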 Calls of active or inactive are those of the source.

Experiments:
Test in all cases: NCI-60 one-dose screen, 48 h (100 = growth as untreated, 0 = no growth, -100 = all killed)
Details in all cases: 10 µM unless noted
NCI/ADR-RES ovarian = system: NCI/ADR-RES ovarian
T-47D breast = system: T-47D breast
BT-549 breast = system: BT-549 breast
MDA-MB-435 melanoma = system: MDA-MB-435 melanoma
SW-620 colon = system: SW-620 colon
MCF7 breast = system: MCF7 breast
HCT-116 colon = system: HCT-116 colon
HCC-2998 colon = system: HCC-2998 colon
KM12 colon = system: KM12 colon

Structure (SMILES) | growth (NCI/ADR-RES ovarian) | growth (T-47D breast) | growth (BT-549 breast) | growth (MDA-MB-435 melanoma) | growth (SW-620 colon) | growth (MCF7 breast) | growth (HCT-116 colon) | growth (HCC-2998 colon) | growth (KM12 colon)
Oc1ccccc1C=NCCN=Cc1ccccc1O.[Fe] | 104% (inactive) | 97.7% (inactive) | 110% (inactive) | 31.1% (inactive) | 66.1% (inactive) | 70.4% (inactive) | 77% (inactive) | 111% (inactive) | 93% (inactive)
CC(=O)C(N)Cc1ccccc1 (stereo unspecified) | 99.4% (inactive) | 78.3% (inactive) | 96% (inactive) | 102% (inactive) |  | 93.6% (inactive) | 86.3% (inactive) | 96.3% (inactive) | 106% (inactive)
Cc1cc(N(CCCl)CCCl)ccc1C=Nc1ccc(-c2csc(-c3ccccc3)n2)cc1 | 82.4% (inactive) | 57.8% (inactive) | 67.2% (inactive) | 95.2% (inactive) | 83.1% (inactive) | 48% (inactive) | 89.8% (inactive) | 94.2% (inactive) | 89.5% (inactive)
COc1ccc(CN)cc1OC | 106% (inactive) and 103% (inactive) | 113% (inactive) and 97.4% (inactive) | 113% (inactive) and 102% (inactive) | 109% (inactive) | 111% (inactive) and 99.5% (inactive) | 103% (inactive) and 95.5% (inactive) | 97.8% (inactive) and 102% (inactive) | 91% (inactive) and 106% (inactive) | 120% (inactive) and 106% (inactive)
CCN1C(=O)CC(=O)N(CC)C1=S | 73.9% (inactive) | 98.1% (inactive) | 94.5% (inactive) | 105% (inactive) | 108% (inactive) | 100% (inactive) | 93.8% (inactive) |  | 106% (inactive)
CC1(C)N=C(N)N=C(N)N1c1ccc(CCC(=O)Nc2ccc(S(=O)(=O)F)cc2)cc1 | 117% (inactive) | 88.9% (inactive) | 58.7% (inactive) | 20.8% (inactive) | 25.8% (inactive) | 24.9% (inactive) | 12.3% (inactive) | 42.3% (inactive) | 13.3% (inactive)
C[Se]/C=C1/C(=O)N(c2c(Cl)cccc2Cl)c2ccccc21 | 9.06% (active) | 65.8% (inactive) | -35.6% (active) | -30.3% (active) | 19.3% (inactive) | 17.3% (inactive) | 11.4% (inactive) | 77.2% (inactive) | 72% (inactive)
CC/C(=C(\c1ccc(OCCN2CCOCC2)cc1)c1ccc(OC(=O)Cc2ccccc2)cc1)c1ccc(Cl)cc1 | 105% (inactive) | 63.5% (inactive) | 104% (inactive) | 107% (inactive) | 99.9% (inactive) | 75.8% (inactive) | 97.3% (inactive) | 106% (inactive) | 101% (inactive)
C[C@]12CCc3sc(Nc4ccc(OC(F)(F)F)cc4)nc3C1=CC[C@@H]1[C@@H]2CC[C@]2(C)C(=O)CC[C@@H]12 | 81.6% (inactive) | 41.8% (inactive) | 53.5% (inactive) |  | 43.3% (inactive) | 17.1% (inactive) | 7.77% (active) | 96.5% (inactive) | 53.5% (inactive)
COc1ccc(C(C#N)C(C)=O)cc1 (stereo unspecified) | 102% (inactive) | 104% (inactive) | 100% (inactive) | 123% (inactive) | 104% (inactive) | 102% (inactive) | 105% (inactive) |  | 98.5% (inactive)
OCCNC1CCCCC1 | 115% (inactive) | 98.4% (inactive) | 113% (inactive) | 106% (inactive) | 108% (inactive) | 101% (inactive) | 94.3% (inactive) |  | 107% (inactive)
N#CCC(=O)c1ccccc1 | 104% (inactive) | 99.4% (inactive) | 116% (inactive) | 101% (inactive) | 97.6% (inactive) | 92.6% (inactive) | 107% (inactive) | 71.2% (inactive) | 90.8% (inactive)
CC(Oc1ccc(-c2ccccc2)cc1)C(=O)O (stereo unspecified) | 104% (inactive) | 98.4% (inactive) | 106% (inactive) | 102% (inactive) | 102% (inactive) | 103% (inactive) | 98.5% (inactive) |  | 107% (inactive)
C(=NC1CCCCC1)=NC1CCCCC1 | 111% (inactive) and 75.5% (inactive) | 104% (inactive) and 14.6% (inactive) | 113% (inactive) and 91.1% (inactive) |  | 106% (inactive) and 88.6% (inactive) | 100% (inactive) and 87.2% (inactive) | 93.6% (inactive) and 81.4% (inactive) | 105% (inactive) and 87.7% (inactive) | 109% (inactive) and 95.7% (inactive)
O=C(O)c1ccccc1N(CCO)CCCl | 95.1% (inactive) | 87.6% (inactive) | 95.9% (inactive) | 112% (inactive) | 107% (inactive) | 95.9% (inactive) | 95.3% (inactive) | 103% (inactive) | 103% (inactive)
C=CC1CN2CCC1CC2C(O)c1ccnc2ccccc12 (stereo unspecified) | -15.5% (active) | 135% (inactive) | 181% (inactive) | 128% (inactive) | 112% (inactive) | 116% (inactive) | 110% (inactive) |  | 115% (inactive)
CCCCCCCCCCCCCCCC[N+](C)(C)C | 51.9% (inactive) and 82.5% (inactive) | 4.4% (active) and -13.9% (active) | -76% (active) and -41.5% (active) | -70.1% (active) and 7.38% (active) | -92.5% (active) and 8.75% (active) | -78% (active) and 16.9% (inactive) | -72% (active) and 4.21% (active) | -91% (active) and 20.9% (inactive) | -83% (active) and -93.1% (active)
CC1(C)CN=C(NN=C(/C=C/c2ccc(C(F)(F)F)cc2)/C=C/c2ccc(C(F)(F)F)cc2)NC1 | -68.4% (active) | -86.1% (active) | -16.8% (active) | -83.6% (active) | -52.6% (active) | -99.5% (active) | -85.8% (active) |  | -86.8% (active)
Oc1ccc(O)c(Cl)c1 | 102% (inactive) and 97.3% (inactive) | 89.1% (inactive) | 66.3% (inactive) and 96.1% (inactive) | 102% (inactive) and 109% (inactive) | 112% (inactive) and 115% (inactive) | 86% (inactive) and 96.7% (inactive) | 102% (inactive) and 109% (inactive) | 110% (inactive) and 88.1% (inactive) | 100% (inactive) and 102% (inactive)
C[C@]12CCc3sc(Nc4ccc(F)cc4F)nc3C1=CC[C@@H]1[C@@H]2CC[C@]2(C)C(=O)CC[C@@H]12 | 67.6% (inactive) | 48.9% (inactive) | 59.6% (inactive) | 51.5% (inactive) | 7.16% (active) | 14.6% (inactive) | -23.3% (active) | 71.6% (inactive) | 57.1% (inactive)
OCCN=Cc1c[nH]c2ccccc12 | 100% (inactive) | 94.5% (inactive) | 107% (inactive) | 103% (inactive) | 93.3% (inactive) | 93% (inactive) | 96.7% (inactive) | 107% (inactive) | 102% (inactive)
CCN1C(=O)NC(=O)C(C)(N2C(=O)c3c(F)c(F)c(F)c(F)c3C2=O)C1=O (stereo unspecified) | 17.9% (inactive) | 23.5% (inactive) | 35.9% (inactive) | 21.6% (inactive) | -77.9% (active) | 13.3% (inactive) | -38.8% (active) | 40.8% (inactive) | -59.7% (active)
CCCN1C(=O)NC(=O)C(CC)(N2C(=O)c3c(F)c(F)c(F)c(F)c3C2=O)C1=O (stereo unspecified) | -28.5% (active) | -52.3% (active) | -78.8% (active) | -60.3% (active) | -92.9% (active) | -76.5% (active) | -78.2% (active) | -87% (active) | -96.2% (active)
Nc1cccnc1 | 104% (inactive) | 106% (inactive) | 110% (inactive) | 122% (inactive) | 105% (inactive) |  | 104% (inactive) | 101% (inactive) | 112% (inactive)
Cc1nnc([S-])o1.[Au+].c1ccc([PH+](c2ccccc2)c2ccccc2)cc1 | 99.6% (inactive) | 29.6% (inactive) | 34.1% (inactive) | 43.9% (inactive) | -11.8% (active) | 10.3% (inactive) | 21.6% (inactive) | 80.2% (inactive) | 74.2% (inactive)
CCCC(C)SP(=S)(SC(C)CCC)SC(C)CCC (stereo unspecified) | 99.9% (inactive) | 100% (inactive) | 99.8% (inactive) | 97.3% (inactive) | 91.7% (inactive) | 95.1% (inactive) | 101% (inactive) | 91.5% (inactive) | 97.3% (inactive)
Cc1ccc(P(=O)(O)O)cc1 | 106% (inactive) | 98.8% (inactive) | 122% (inactive) | 107% (inactive) | 105% (inactive) | 98.6% (inactive) | 104% (inactive) | 103% (inactive) | 104% (inactive)
COC1C(O)CC(OC2CC(Oc3cc4cc5c(c(O)c4c(O)c3C)C(=O)[C@@H](OC3CC(OC4CC(OC6CC(C)(O)C(OC(C)=O)C(C)O6)C(O)C(C)O4)C(O)C(C)O3)[C@H]([C@H](OC)C(=O)[C@@H](O)[C@@H](C)O)C5)OC(C)C2OC(C)=O)OC1C (stereo partly specified) | -33.9% (active) | -7.93% (active) | -68.3% (active) | -100% (active) | -16.1% (active) | -18.4% (active) | 0.84% (active) |  | -34.6% (active)
